Key:
PAI-1 wild type, active [1] = molecular target: T1, PAI-1 wild type, active (human, UniProt P05121 24-402); test: branched SELEX with high-throughput sequencing; PAI-1 immobilised on polyclonal anti-PAI-1 antibody; HBS (10 mM HEPES pH 7.4, 140 mM NaCl), 2 mM MgCl2, 2 mM CaCl2, 0.1% BSA; RNA pool 100 nM; PAI-1 captured on antibody-coated wells; 45 min; binding temperature not stated (PAI-1 capture at room temperature); high values mean tight binding; settings: protein: recombinant; tags: N-terminal His6; structured_RNA; 2'-F pyrimidines
PAI-1 wild type, active [2] = molecular target: T1, PAI-1 wild type, active; test: branched SELEX with high-throughput sequencing; PAI-1 immobilised on monoclonal anti-PAI-1 antibody mAb-1; HBS (10 mM HEPES pH 7.4, 140 mM NaCl), 2 mM MgCl2, 2 mM CaCl2, 0.1% BSA; RNA pool 100 nM; PAI-1 captured on antibody-coated wells; 45 min; binding temperature not stated (PAI-1 capture at room temperature); high values mean tight binding; settings: protein: recombinant; tags: N-terminal His6; structured_RNA; 2'-F pyrimidines
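Further: Pool frequency after one selection round with this target divided by frequency before selection.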

T1 sequence (P05121 24-402): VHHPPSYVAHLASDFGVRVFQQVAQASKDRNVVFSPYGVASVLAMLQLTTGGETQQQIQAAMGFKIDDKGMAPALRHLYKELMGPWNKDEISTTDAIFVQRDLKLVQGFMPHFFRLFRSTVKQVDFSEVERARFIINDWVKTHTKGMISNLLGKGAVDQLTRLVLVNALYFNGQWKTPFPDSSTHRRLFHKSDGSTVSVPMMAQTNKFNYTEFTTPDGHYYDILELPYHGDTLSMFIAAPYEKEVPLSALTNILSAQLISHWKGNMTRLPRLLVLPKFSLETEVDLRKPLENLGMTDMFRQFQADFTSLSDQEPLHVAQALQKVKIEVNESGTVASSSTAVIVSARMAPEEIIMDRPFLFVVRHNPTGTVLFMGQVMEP

Sequence | binding signal (PAI-1 wild type, active [1]) [enrichment factor] | binding signal (PAI-1 wild type, active [2]) [enrichment factor]
GGGGCCACCAACGACAUUGUGCCAUGUAGAUCUUUAGGAGAUCGACCAGCAGUGUUGAUAUAAAUAGUGCCCAUGGAUC | 0.57 | 
GGGGCCACCAACGACAUUGGUAAUGGUGUGAAUUAACCUUAAGCCUAUUGGUUGUUGAUAUAAAUAGUGCCCAUGGAUC | 0.22 | 
GGGGCCACCAACGACAUUGAACGUAAGGAGAGUGCGCUUACCGCACAAUGUUUGUUGAUAUAAAUAGUGCCCAUGGAUC | 0.43 | 
GGGGCCACCAACGACAUUCAACGACCAGUACGUGUGAGGGCGUACAUCAUGUAGUUGAUAUAAAUAGUGCCCAUGGAUC | 0.37 | 
GGGGCCACCAACGACAUUUUACUGUAGAGAAGAAUUACUUCUCGACCAAAUGUGGUUGAUAUAAAUAGUGCCCAUGGAUC | 0.55 | 
GGGGCCACCAACGACAUUACGUAGUUUGAGAUAGUUAACUCGAACGAUUAGUUGUUGAUAUAAAUAGUGCCCAUGGAUC | 1.57 | 
GGGGCCACCAACGACAUUACCAUGUAGGCGUAAUUUCACGCUGACCAAGUGUUGUUGAUAUAAAUAGUGCCCAUGGAUC | 1.19 | 
GGGGCCACCAACGACAUUGCCGUAGGCGAUAAUACAUCGCUGAUCAUUUGUACGUUGAUAUAAAUAGUGCCCAUGGAUC | 2.34 | 
GGGGCCACCAACGACAUUACGUAGUUGCCUAAUAAAGGUAGCGAUUUGGAUUCGUUGAUAUAAAUAGUGCCCAUGGAUC | 1.28 | 
GGGGCCACCAACGACAUUGAGUCUCCUACACGCGUAGGUAAGUUCGUCUCAUUGUUGAUAUAAAUAGUGCCCAUGGAUC | 3.79 | 
GGGGCCACCAACGACAUUCCUGCAACGUAGGCGCGUAAGCUCCGAUCAAGGAUGUUGAUAUAAAUAGUGCCCAUGGAUC | 0.53 | 
GGGGCCACCAACGACAUUAUUUUCCGGUCGUUUAGGUGUUCAACACUCCGGAUGUUGAUAUAAAUAGUGCCCAUGGAUC | 8.72 | 
GGGGCCACCAACGACAUUGCCGUAGUGCAGGGUUGCUUGCAUGAUCAAUUGUUGUUGAUAUAAAUAGUGCCCAUGGAUC | 2.1 | 
GGGGCCACCAACGACAUUCGACCAGACGACAAGUCGUCGCACCGUAGAGUGUAGUUGAUAUAAAUAGUGCCCAUGGAUC | 0.15 | 
GGGGCCACCAACGACAUUCACCACGUAGUGAAACUUUCACGACUAGAAUGUAAGUUGAUAUAAAUAGUGCCCAUGGAUC | 0.74 | 
GGGGCCACCAACGACAUUUCGCAGCUUCGUAGUACAGGCGCAAGUUGACACAUGUUGAUAUAAAUAGUGCCCAUGGAUC | 1.47 | 
GGGGCCACCAACGACAUUAAGUUCGUCCCGCAUGGUACGAUGCGGGUCUAUGCGUUGAUAUAAAUAGUGCCCAUGGAUC | 6.47 | 
GGGGCCACCAACGACAUUGAGUCUAGACAAAAUUGUCUUAAGUUCGUCUUAAUGUUGAUAUAAAUAGUGCCCAUGGAUC | 7.89 | 
GGGGCCACCAACGACAUUGUCGUAGGACGUGAGUGUCUGACCGAUGUAGUUGGGUUGAUAUAAAUAGUGCCCAUGGAUC | 0.65 | 
GGGGCCACCAACGACAUUAUGCCGUAGGCGCUAGAUGUGCCGAUCAUAAUGCAGUUGAUAUAAAUAGUGCCCAUGGAUC | 0.5 | 
GGGGCCACCAACGACAUUGAUCACUAAGGUUAGACCGGAGUGCCGUAGAAUGCGUUGAUAUAAAUAGUGCCCAUGGAUC | 0.88 | 

Sequence | binding signal (PAI-1 wild type, active [1]) [enrichment factor] | binding signal (PAI-1 wild type, active [2]) [enrichment factor]
GGGGCCACCAACGACAUUGCCGUAGUUUCUCGAUUCCCAGAGAGACGAUCGAUGUUGAUAUAAAUAGUGCCCAUGGAUC | 4.28 | 
GGGGCCACCAACGACAUUUGUCAACAUAACGUAGAGCAAUUACAGCUCGAUCAGUUGAUAUAAAUAGUGCCCAUGGAUC | 3.13 | 
GGGGCCACCAACGACAUUACGUAGGUAGCAUUUAUAUGCUUGACCGAUCAAUCGUUGAUAUAAAUAGUGCCCAUGGAUC | 1.07 | 
GGGGCCACCAACGACAUUUGACAUCGUAGGCAAAAAAGCUGACUGUUCAGAUUGUUGAUAUAAAUAGUGCCCAUGGAUC | 2.86 | 
GGGGCCACCAACGACAUUGCAUCGUAGGCAUAUAGCUGACUGCAAUUUAGGACGUUGAUAUAAAUAGUGCCCAUGGAUC | 2 | 
GGGGCCACCAACGACAUUGCCGUAGGUGCGGGAACACUUCACCGAUCGAUGUUGUUGAUAUAAAUAGUGCCCAUGGAUC | 2.29 | 
GGGGCCACCAACGACAUUCGGGACUACGUAGGCGGAUUCGCCGAUUACCCGUUGUUGAUAUAAAUAGUGCCCAUGGAUC | 0.7 | 
GGGGCCACCAACGACAUUGUAGACUUGUCAACGGUCGACUGUCGAUACAUGUGUUGAUAUAAAUAGUGCCCAUGGAUC | 0.56 | 
GGGGCCACCAACGACAUUGUUGAGCGCUGAGUUUCUGCGUUAGUUCUGUCAAUGUUGAUAUAAAUAGUGCCCAUGGAUC | 3.37 | 
GGGGCCACCAACGACAUUAAGUUUCGUCCGGAUCGUGCAAUCCGGUCUAUGUGGUUGAUAUAAAUAGUGCCCAUGGAUC | 4.02 | 
GGGGCCACCAACGACAUUCCGCUCAUGAUCUGUUAUCAUGAGUGCGUAGUACCGUUGAUAUAAAUAGUGCCCAUGGAUC | 1.08 | 
GGGGCCACCAACGACAUUACACUGUAGCGAGCCAGACUCGCGACCAAAUGCGUUGAUAUAAAUAGUGCCCAUGGAUC | 0.89 | 
GGGGCCACCAACGACAUUCUGGGCCGUAGGCGAUAUUAGCCGAUCCCAGAAGAGUUGAUAUAAAUAGUGCCCAUGGAUC | 1.43 | 
GGGGCCACCAACGACAUUCGUAACGUAGGGAGUAUUCCCGAUCAGAAUGUACAGUUGAUAUAAAUAGUGCCCAUGGAUC | 0.36 | 
GGGGCCACCAACGACAUUUGCGUAAGCAACCUUGGUGUUAUAUUCACCAGAUCGUUGAUAUAAAUAGUGCCCAUGGAUC | 0.63 | 
GGGGCCACCAACGACAUUUAUCGAAUUGAUAACCUUACGCGAGAGCGUAGUUCGUUGAUAUAAAUAGUGCCCAUGGAUC |  | 9.69
GGGGCCACCAACGACAUUUGCGUAAGCAUCCUUCGAUGUACCACAUCGAGAUCGUUGAUAUAAAUAGUGCCCAUGGAUC | 1.04 | 
GGGGCCACCAACGACAUUAUGAGCCCUAUCUAUCGACCGAUCAUGUCACGUAGGUUGAUAUAAAUAGUGCCCAUGGAUC | 1.38 | 
GGGGCCACCAACGACAUUCUACGUCGUAGUCGCUUAGCGAUGACCGUUAGAUGUUGAUAUAAAUAGUGCCCAUGGAUC | 0.74 | 
GGGGCCACCAACGACAUUGUCGUAGGCGUCAUAUUAUACUUACGCUGACCAAUGUUGAUAUAAAUAGUGCCCAUGGAUC | 2.09 | 
GGGGCCACCAACGACAUUUGCAUUUGGCAUCCAUAUCGGGCGACCGAUAGUUCGUUGAUAUAAAUAGUGCCCAUGGAUC |  | 2.86

Sequence | binding signal (PAI-1 wild type, active [1]) [enrichment factor] | binding signal (PAI-1 wild type, active [2]) [enrichment factor]
GGGGCCACCAACGACAUUGUACUGUAGUCUUGAUUUUAAGACGACCAAAUGUAGUUGAUAUAAAUAGUGCCCAUGGAUC |  | 1.02
GGGGCCACCAACGACAUUGAUGAUCACUGUUUCGCGCAGUGCCGUAUAUCGAUGUUGAUAUAAAUAGUGCCCAUGGAUC | 4.36 | 
GGGGCCACCAACGACAUUCAGCGAUGUAGUGCACAUUGCACGACCAUGAUGGAGUUGAUAUAAAUAGUGCCCAUGGAUC | 0.53 | 0.44
GGGGCCACCAACGACAUUAGCAGUCGUAGGCCGUAAUGGCUGACCUGUAUGACGUUGAUAUAAAUAGUGCCCAUGGAUC | 0.68 | 
GGGGCCACCAACGACAUUCGCACUGUAGCUAUGUGGAUAGCGACCAGAAUUUCGUUGAUAUAAAUAGUGCCCAUGGAUC | 2.51 | 
GGGGCCACCAACGACAUUUAGCACCAGCUAACCGUACGCUCAACGCGUAGUUCGUUGAUAUAAAUAGUGCCCAUGGAUC |  | 5.48
GGGGCCACCAACGACAUUGAACCACGUAGGCUCGUUUCUGAGCCGAUCUCGAUGUUGAUAUAAAUAGUGCCCAUGGAUC | 1.62 | 2.66
GGGGCCACCAACGACAUUGUACCACGUAGGAUGAAGUCAUCCGAUCACAGUGUUGAUAUAAAUAGUGCCCAUGGAUC | 0.87 | 1.37
GGGGCCACCAACGACAUUUCCGUGAGGAUCUAUGUUGUGGAAAACAACAGUUCGUUGAUAUAAAUAGUGCCCAUGGAUC | 1.09 | 
GGGGCCACCAACGACAUUUAGGGUGCCGAUCAUGUCACGUAGGCAUCCGAUACGUUGAUAUAAAUAGUGCCCAUGGAUC | 0.42 | 0.62
GGGGCCACCAACGACAUUGACCCGUAGUGUCUUACUACGACUUGUAGAUGUUGUUGAUAUAAAUAGUGCCCAUGGAUC | 0.5 | 
GGGGCCACCAACGACAUUCUAGUCUGGUAGCAAUACCUAAGUUCGUCUAGAAAGUUGAUAUAAAUAGUGCCCAUGGAUC | 0.89 | 
GGGGCCACCAACGACAUUUGCAUAAUGCAUCUAUAGUCGCUAGAGACUAGCUCGUUGAUAUAAAUAGUGCCCAUGGAUC |  | 1.69
GGGGCCACCAACGACAUUGGUCACAUGACCACCGUAUGAUUUACUCAUAGUUCGUUGAUAUAAAUAGUGCCCAUGGAUC |  | 2.36
GGGGCCACCAACGACAUUUACGCACCGUAGACUUAAUAGUCGAUUAGUACAUGUUGAUAUAAAUAGUGCCCAUGGAUC | 1.19 | 
GGGGCCACCAACGACAUUGACCCGGUCACUUAUGUGGCCGAUAUCGUAGAUGCGUUGAUAUAAAUAGUGCCCAUGGAUC | 0.2 | 
GGGGCCACCAACGACAUUAAGUUCGUCCCCGUAAGCUCUUACGGGGUCUAUGCGUUGAUAUAAAUAGUGCCCAUGGAUC | 5.92 | 
GGGGCCACCAACGACAUUACGUAGCAUGAUGAGUUUCUCGUCGGCGAUCAGUUGUUGAUAUAAAUAGUGCCCAUGGAUC | 0.98 | 
GGGGCCACCAACGACAUUUCCUAAACAGGAUCUAUACUCCUAGCGAGUAGUUCGUUGAUAUAAAUAGUGCCCAUGGAUC |  | 3.43
GGGGCCACCAACGACAUUUGCACACCACGUAGGCAAAUUGCCGAUCGUGCUAUGUUGAUAUAAAUAGUGCCCAUGGAUC |  | 1.3
GGGGCCACCAACGACAUUUGGACUGAAUCCAACCUUAUGCGUAAGCAUAGUUCGUUGAUAUAAAUAGUGCCCAUGGAUC | 2.2 | 3.55

From PMC4666376, “Characterisation of aptamer–target interactions by branched selection and high-throughput sequencing of SELEX pools”
